Bioassay records deposited in PubChem by The Scripps Research Institute Molecular Screening Center.
A selection: hits, their analogues and other compounds. The true share with any hit is near 3.5%.
TEAD-YAP inh: TEAD-YAP interaction inhibition. inhibition, % at 9.12 µM. hit rate 1.4% among 640,000. AID 1259422. HEK-TIYL cells, TEAD-Gal4/YAP UAS-luciferase luminescence; in the data active = inhibition above about 32%;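 also: 0% = median of test compound wells and 100% = reference inhibitor wells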
FBW7 activator: human FBW7 E3 ligase activation, primary screen; Q969H0; AID 1259310; AlphaScreen FBW7–phospho-cyclin E peptide binding, activator screen; hit rate 0.13% among 650,000; normalized activity (activation), % at 26.1 µM; in the data active = normalized activity above about 1.9%;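 also: purified mutant Fbw7 with reduced substrate affinity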
MITF inh: inhibitors of human MITF; AID 1259374; hit rate 0.91% among 650,000; inhibition, % at 2.6 µM; AlphaScreen MITF homodimerization, bead proximity signal; O75030; in the data active = inhibition above about 50%;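 also: 0% = vehicle wells with protein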
GPR151 activ: activates the human receptor GPR151; hit rate 1% among 650,000; PathHunter beta-arrestin GPR151 cells, luminescence; activation, % at 11.2 µM; Q8TDV0; in the data active = activation above about 4.9%;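 also: 0% = median of compound wells and 100% = cells with positive control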
Target sequence (Q8TDV0 whole entry, looked up): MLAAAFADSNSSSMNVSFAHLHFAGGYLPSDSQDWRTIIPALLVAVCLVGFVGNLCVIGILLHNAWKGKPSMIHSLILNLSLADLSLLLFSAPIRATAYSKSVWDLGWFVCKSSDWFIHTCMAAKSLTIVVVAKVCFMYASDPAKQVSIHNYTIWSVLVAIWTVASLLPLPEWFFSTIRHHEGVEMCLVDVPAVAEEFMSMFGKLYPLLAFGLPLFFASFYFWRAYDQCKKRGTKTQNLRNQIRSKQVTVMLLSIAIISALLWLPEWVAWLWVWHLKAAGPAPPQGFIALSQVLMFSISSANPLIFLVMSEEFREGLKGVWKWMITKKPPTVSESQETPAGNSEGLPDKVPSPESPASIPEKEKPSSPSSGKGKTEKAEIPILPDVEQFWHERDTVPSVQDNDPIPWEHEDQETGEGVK
MITF confirm: human MITF inhibition, confirmation. shares compounds with MITF inh. AlphaScreen MITF homodimerization, biotin/His-MITF beads. inhibition, % at 2.6 µM. hit rate 16% among 4,700. AID 1259372;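 active = inhibition above a cutoff derived from the DMSO control wells, cut at about 28% in these data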;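 also: 0% = MITF dimer wells with DMSO only; inhibitors lower the bead chemiluminescence by keeping MITF from dimerizing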
AS interf DR: optically interferes with AlphaScreen signal in dose response; shares compounds with MITF inh; AlphaScreen optical interference counterscreen, cell-free; IC50, µM; hit rate 6% among 480; call rule not given here
AS interf ctr: AlphaScreen optical interference, counter-screen; LysRS AlphaScreen counterscreen, signal interference, triplicate; inhibition, % at 2.6 µM; hit rate 7.6% among 4,700; shares compounds with MITF inh; AID 1259376;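 active = inhibition above a cutoff derived from the DMSO control wells, cut at about 30% in these data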
An asterisk follows results filed as active; . = not tested or not shown.

SMILES | TEAD-YAP inh | FBW7 activator | MITF inh | GPR151 activ | MITF confirm | AS interf ctr | others
O=C(O)CC(CCc1ccccc1)CC(=O)O | 18 | 0 | 61* | 0 | 18 | 16
COc1cc(OC)nc(CSCCNC(=O)CCl)n1 | 10 | 0 | -1 | 1 | . | .
O=[N+]([O-])c1ccccc1CN1CCN(Cc2ccccn2)CC1 | 5 | 0 | 69* | 0 | 2 | 1
CCN1CCN(CCOCCOc2ccccc2)CC1 | 12 | 0 | 54* | -1 | 4 | 11
CC(C)NC(=O)CSc1nnc(NC2CCCCC2)s1 | -5 | 0 | -9 | 1 | . | .
CCN1CCN(CC(=O)n2c(C)c(C)c3ccccc32)CC1 | -1 | 0 | 74* | -1 | -2 | -4
COc1cc(CN2CCN(c3ccccn3)CC2)ccc1O | 1 | 0 | 54* | -2 | -3 | 2
COc1ccc(N2CCN(C(=O)c3ccc4c(c3)NC(=O)C(CS(=O)(=O)Cc3ccccc3Cl)N4)CC2)cc1 (stereo not drawn) | 11 | 0 | -1 | 0 | . | .
Cn1cccc1CN1CCN(C(=O)c2ccccc2F)CC1 | 8 | 0 | 54* | 0 | 11 | 17
O=[N+]([O-])c1ccc(N2CCCc3ccccc32)c([N+](=O)[O-])c1 | 16 | 0 | 61* | 4 | 47* | 40*
CC(=O)c1cccc(-c2cnc3c(NCC4CC4)nccn23)c1 | -61 | -1 | 7 | 0 | . | .
C/C(=N\NC(=O)c1ccncc1)c1cccc2ccccc12 | -15 | 0 | 3 | 3 | . | .
COc1ccc(CCNC(C)CC(=O)Nc2ccccc2)cc1 (stereo not drawn) | 2 | 0 | 56* | 0 | 12 | 11
O=C(CCCc1ccccc1)Nc1cccc(N2CCC(NCCn3ccnc3)CC2)c1 | -3 | 0 | 0 | 0 | . | .
Oc1cccc(C=Nc2ccc(Br)cc2)c1O | -6 | 0 | -14 | 3 | . | .
COc1cccc(CN2CCN(Cc3cccc(OC)c3OC)CC2)c1 | -2 | 0 | 74* | 0 | 17 | 19
CCN(CC(=O)Nc1ccc(NC(C)=O)cc1)CC(=O)Nc1ccc(Cl)c(Cl)c1 | -7 | 0 | 94* | -2 | 11 | 14
O=C(CN1Cc2ccccc2OC(c2ccccc2F)C1)NCC1CCS(=O)(=O)C1 (stereo not drawn) | 5 | 0 | 61* | 0 | 2 | 2
Cc1c(C(=O)Nc2ccc3c(c2)OCCO3)sc2ncnc(N3CCOCC3)c12 | -20 | 0 | 8 | -2 | . | .
Cc1ccn2c(c1)nc(=S)n2C(=O)c1ccccc1F | 2 | 0 | 16 | 0 | . | .
CN(C)CC(C)(C)CNC(=O)C1CCN(Cc2cccc(Br)c2)CC1 | 12 | 1 | 58* | 0 | -3 | -2
COc1ccc(N2C(SC)=NC(=Nc3ccc(C)cc3)C23CCC(C(C)(C)C)CC3)cc1 (stereo not drawn) | 2 | 0 | 13 | 0 | . | .
Cc1cc(O)c(C(=O)/C=C/c2cc(Br)ccc2O)c(=O)o1 | 10 | 0 | 20 | -1 | . | .
CCCCCCOc1ccc(C(=O)O)cc1 | 0 | 0 | -27 | -5 | . | .
Cc1cc(Br)ccc1OCCCCN1CCNCC1 | 0 | 0 | 66* | 0 | 6 | 4
SMILES | TEAD-YAP inh | FBW7 activator | MITF inh | GPR151 activ | MITF confirm | AS interf ctr | others
COc1ccc(/C=C(/NC(=O)c2ccc(Br)cc2)C(N)=O)cc1 | 5 | 0 | 15 | -1 | . | .
Cc1cc2c(cc1C)N(C(=O)c1cccs1)C(C)(C)c1ssc(=S)c1-2 | 5 | 0 | 2 | 0 | . | .
CCCCN1C(=O)C(=O)N(CC(=O)Nc2ccc(C)c(Cl)c2)C1=O | 4 | 0 | 66* | 0 | -12 | -5
CC(=O)Oc1ccc2c(c1)Oc1nc(C)[nH]c(=O)c1C2c1ccccc1 (stereo not drawn) | -9 | 0 | 14 | 1 | . | .
CC(C)C[C@@H]1NC(=O)[C@H]2CN(C(=O)NC3CCCCC3)CCN2C1=O | 11 | 0 | 80* | -1 | 75* | -13 | AS interf DR=>6.5
O=C(/C=C/c1ccc(Br)o1)Nc1ccccc1Cl | -45 | 0 | -14 | 2 | . | .
COc1cccc(C2=NC(c3ccc(Br)cc3)NC(c3cc(Br)ccc3O)C2)c1 (stereo not drawn) | 1 | 0 | 0 | 3 | . | .
